From PubChem
SARS PLpro yeast: blocks SARS-CoV papain-like protease in a yeast assay; S. cerevisiae expressing SARS-CoV PLpro, growth rescue; Potency, µM (titrated, usually from 32.9 µM), actives largely listed as activators; hit rate 0.19% among 330,000; calls by dose curve; also: nearly all actives have a fitted effect of over 55% in size
Sm TGR block: inhibitors of Schistosoma mansoni thioredoxin glutathione reductase; purified TGR, DTNB reduction, TNB absorbance 405 nm; Potency, µM (top dose mostly 114 µM), actives largely listed as inhibitors; hit rate 3% among 360,000; also: nearly all actives have a fitted effect of over 60% in size
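TGR 20 nM + NADPH 100 uM (dispensed conc.), cpd preinc 15 min RT; start with NADPH (500 uM addition) then DTNB (15 mM addition). Kinetic TNB absorbance, 405 nm filter. Four-parameter Hill fit across titration.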
Pf growth 96h: P. falciparum growth inhibition at 96 hours. P. falciparum luciferase reporter growth, 96 h. Potency, µM (series often up to 28.7 µM), actives largely listed as inhibitors. hit rate 6.9% among 320,000
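Two parasite generations (96 h, 37 C, 5% CO2) of compound exposure in infected erythrocytes (0.05% parasitemia, 2% hematocrit). Luciferase-reporter P. falciparum; decreased luminescence indicates inhibited growth, aimed at apicoplast-acting delayed death.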
Pf growth 48h: P. falciparum growth inhibition at 48 hours (one generation); P. falciparum luciferase growth in erythrocytes, 48 h; Potency, µM (top dose mostly 28.7 µM), hits mostly inhibitors; hit rate 5.9% among 310,000; AID 504832
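Luciferase-expressing P. falciparum in infected erythrocytes (2% hematocrit, 0.1% parasitemia final) in RPMI 1640/0.5% Albumax were exposed to compound for 48 hours at 37 C, 5% CO2; growth read as luminescence.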
Of the large screens only hits and unclear results are named; the others gave an inactive call. Most compounds without a hit are left out; they make up all but 12% or so of the library. Unless noted, calls follow the shape of the dose curve; as a rule, active = well fitted curve in the direction sought with a large enough effect; inconclusive = small, poorly fitted or top-dose-only effect, or another doubt; inactive = no such curve, though single readings can be large; an effect the other way counts as inactive or inconclusive.

COc1ccc(N2C(=O)/C(=C/c3ccc(C)o3)C(=O)NC2=S)c(OC)c1	Sm TGR block 1.3µM
CCCCNC(=S)Nc1cccc(C(C)=O)c1	Sm TGR block inconclusive
COc1ccc(-c2ccc(NS(=O)(=O)c3ccccc3Cl)cc2)nn1	none (no result: SARS PLpro yeast, Pf growth 96h, Pf growth 48h)
Cc1ccc(C(=O)N(Cc2cccnc2)Cc2cc3cc(C)ccc3n3nnnc23)cc1	Pf growth 48h inconclusive (no result: Sm TGR block)
CCN(Cc1ccc(OC)cc1)c1ccc(-c2nc(-c3ccncc3)no2)cc1[N+](=O)[O-]	none (no result: SARS PLpro yeast, Pf growth 96h, Pf growth 48h)
CCOc1ncccc1C(=O)OCC(=O)NCc1ccccc1	none (no result: Sm TGR block, Pf growth 96h, Pf growth 48h)
COc1ccc(-c2c3c(=O)n(C)c(=O)n(C)c3cn2-c2cc(OC)ccc2OC)cc1	Pf growth 48h 13µM
CC(=O)NCc1ccc(S(=O)(=O)N2CCCN(C)CC2)cc1	none
CCOc1cc(C2C(C#N)=C(N)OC(C)=C2C(C)=O)c(Br)c(Br)c1OC(C)C (stereo not drawn)	Sm TGR block inconclusive, Pf growth 96h 8.3µM, Pf growth 48h 3.3µM
O=C(Nc1ccc(Cl)cc1)C(NS(=O)(=O)c1cccs1)c1ccccc1 (stereo not drawn)	none (no result: SARS PLpro yeast, Pf growth 96h, Pf growth 48h)
Cc1cc(C)c(NC(=O)C2CCCN(S(=O)(=O)c3c(C)noc3/C=C/N(C)C)C2)c(C)c1 (stereo not drawn)	Pf growth 96h 13µM, Pf growth 48h inconclusive
O=[N+]([O-])c1ccc(Sc2ccccn2)nc1	Pf growth 96h 8.3µM, Pf growth 48h inconclusive
CCOc1ccc(C(=O)Nc2ccccc2OCc2cc(=O)n3ccccc3n2)cc1	none (no result: SARS PLpro yeast, Pf growth 96h, Pf growth 48h)
COCCN(Cc1cc2cc(C)ccc2n2nnnc12)C(=S)Nc1cccc(C)c1	Pf growth 48h 5.2µM
COc1ccc(OC)c(-c2noc(N3CCN(c4ccc(Cl)cc4)CC3)n2)c1	none (no result: SARS PLpro yeast, Pf growth 96h, Pf growth 48h)
COc1ccc(C2C(C(=O)NCc3ccccn3)CCC(=O)N2c2cc(OC)c(OC)c(OC)c2)cc1 (stereo not drawn)	Pf growth 96h 12µM
CCOCCn1c(CN(C)Cc2ccccc2)nc2c1c(=O)n(C)c(=O)n2C	none
CCn1c(SCC(=O)Nc2ccc(F)cc2)nc2ccccc2c1=O	Pf growth 96h inconclusive (no result: Pf growth 48h)
Oc1ccccc1N=Cc1c(O)ccc2ccccc12	Sm TGR block 28.2µM, Pf growth 96h 10.4µM, Pf growth 48h inconclusive
Cc1noc(C)c1S(=O)(=O)N1CCN(c2ccccc2Cl)CC1	Pf growth 96h 15µM, Pf growth 48h inconclusive
C/C=C/C=C\C(=O)Nc1cccc(C2=NOC3(C2)C[C@@H](C(N)=O)N(C(=O)/C(C)=C/C)C3)c1 (stereo partly drawn)	Sm TGR block 2.5µM
Nc1ccc(N2CCCCC2)cc1N1CCCCC1	Sm TGR block inconclusive, Pf growth 48h 3.3µM
COc1ccc(CCCc2nnc(SCC(=O)Nc3nc(C)cs3)n2C)cc1C	Pf growth 48h 13.1µM (no result: Pf growth 96h)
CCc1nc2nc(C)cc(Nc3ccc(OC)cc3OC)n2n1	none (no result: SARS PLpro yeast, Pf growth 96h, Pf growth 48h)
Cc1ccc(NC(=O)c2ccc(Nc3ccccc3F)nc2)cc1	Pf growth 96h 5.9µM
COc1ccccc1CC(=O)Nc1ccc(-c2noc(COc3cccc(C)c3C)n2)cc1	Pf growth 96h 14.7µM (no result: Pf growth 48h)
Cc1ccc(S(=O)(=O)N2CCN(CC(=O)NCC3(N4CCOCC4)CCCCC3)CC2)cc1	none
O=C(CC(Cc1ccccc1)C(=O)O)Nc1ccc(F)cc1 (stereo not drawn)	Pf growth 96h 2.33µM
CCc1ccc(C(=O)Cn2ncc(Cl)c(Cl)c2=O)cc1	Sm TGR block inconclusive
CCOC(=O)CNC(=O)CN1CCC(c2nc3ccccc3[nH]2)CC1	Pf growth 96h inconclusive
COc1ccc(OC)c2c(=O)cc(C(=O)O)[nH]c12	none
O=C(Nc1nc(-c2ccc3ccccc3c2)cs1)C1CCN(S(=O)(=O)c2cccs2)CC1	Pf growth 96h inconclusive, Pf growth 48h inconclusive
Cc1cccc(N/C(=N/S(=O)(=O)c2ccccc2)c2ccccc2)n1	none
CC(C)c1ccc(-c2csc3ncnc(N4CCN(C)CC4)c23)cc1	Pf growth 96h inconclusive, Pf growth 48h inconclusive
COc1ccc(/C=C/C(=O)O)cc1S(=O)(=O)NCc1cccnc1	Sm TGR block inconclusive, Pf growth 96h inconclusive
CCc1ccccc1NC(=O)N1CCN(c2nnc(C)c3c(C)n(-c4ccccc4)nc23)CC1	none (no result: SARS PLpro yeast, Pf growth 96h, Pf growth 48h)
CC1=CC(C)(C)Nc2ccc(OC(=O)CCN3C(=O)c4ccccc4C3=O)cc21	SARS PLpro yeast inconclusive, Pf growth 48h 13µM
O=C(CSc1nc(=O)[nH]c2c1CCCC2)NCc1ccc(F)cc1	none (no result: SARS PLpro yeast, Pf growth 96h, Pf growth 48h)
COc1ccc(-c2nn(Cc3ccccc3)cc2C(=O)N2CCN(c3ncccn3)CC2)cc1	Pf growth 96h inconclusive, Pf growth 48h 13.1µM
CCCc1nc2ccccc2c(C(=O)OCC(=O)Nc2ccc(S(=O)(=O)N3CCOCC3)cc2)c1CC	Pf growth 48h 15µM (no result: Pf growth 96h)
COc1ccccc1CCC(=O)N(C)C1CCCN(Cc2ccccc2F)C1 (stereo not drawn)	Pf growth 96h 10.4µM
COC(=O)C1=C(C(=O)OC)[C@@H]2N(C)c3ccccc3[C@@]23C[C@@H](CO)N(C(=O)NCCBr)C3=N1	Pf growth 96h inconclusive, Pf growth 48h 9.28µM
Cc1ccc(S(=O)(=O)c2nc(C)oc2NCc2ccccc2)cc1	Sm TGR block 2µM
CCOc1ccc(-n2c(=O)c3sc4ccccc4c3n(Cc3ccc(F)cc3)c2=O)cc1	none (no result: SARS PLpro yeast, Pf growth 96h, Pf growth 48h)
N/C(Cc1ccc(Cl)cc1)=N\OC(=O)c1ccccc1	Pf growth 96h 10.4µM (no result: Pf growth 48h)
O=C(O)COc1ccc(/C=N/NC(=O)c2cccc3ccccc23)cc1	Pf growth 48h inconclusive
O=c1c2[nH]c3ccc(F)cc3c2ncn1CCCN1CCOCC1	Pf growth 96h inconclusive
COc1ccccc1CN(C)CC(=O)NC(=O)NC1CCCCC1	Pf growth 96h inconclusive, Pf growth 48h inconclusive
COc1ccc(N(C)C(=O)Cc2c(C(=O)O)[nH]c3ccccc23)cc1	none
Cc1ccc2c(CN3CCC(C)CC3)cc(=O)oc2c1	none (no result: Pf growth 96h)
CCOC(=O)CSC1=NC(=O)CS1	Sm TGR block 32µM
COc1ccc(-n2c(-c3ccc(Cl)cc3)c[n+]3c2CCc2ccccc2-3)cc1	Pf growth 96h inconclusive, Pf growth 48h 1.85µM
Cc1ccccc1N1C(=O)C2ON(c3ccccc3)C(c3ccco3)C2C1=O (stereo not drawn)	Sm TGR block 50µM
COc1ccc(Cl)cc1S(=O)(=O)Nc1ncn[nH]1	none
COc1ccccc1-c1c(C)nn2c(N3CCCCCC3)cc(C)nc12	Pf growth 96h 9.3µM, Pf growth 48h 10µM
CCn1c2ccccc2c2cc(/C(C)=N/O)ccc21	none
CN(C)S(=O)(=O)c1ccc(C(=O)Nc2ccc3nc(N4CCOCC4)sc3c2)cc1	none (no result: Sm TGR block, Pf growth 96h, Pf growth 48h)
O=C(COC(=O)/C=C/c1ccc(F)cc1)NCC1CCCO1 (stereo not drawn)	none (no result: Sm TGR block, Pf growth 96h, Pf growth 48h)
CC(=O)n1cc(C(C[N+](=O)[O-])SCCN)c2ccccc21 (stereo not drawn)	Sm TGR block 8.9µM
CC1CCCC(NC(=O)CCNC(=O)c2ccccc2Cl)C1C (stereo not drawn)	none
